Only some compounds are listed: those with a hit (about 1.5% of all), similar ones and a draw of the others.
E coli Lon inh: inhibitors of E. coli Lon protease, primary screen, biochemical, fluorescence polarization; P0A9M0; purified E. coli Lon protease; inhibition, % at 7.94 µM; 360,000 tested, 0.42% active; AID 602123, 2011; in the data active = inhibition above about 13%, passing the limit was not always enough
LANA-H2A inh: blockers of LANA interaction with H2A/H2B – biochemical, FP readout, HTS, primary screen | Protein LANA1 (Human herpesvirus 8 type P (isolate GK18)), Q9QR71 | cell-free LANA-H2A/H2B peptide, fluorescence polarization | inhibition, % (test concentration not listed) | 320,000 tested, 0.6% active; in the data active = inhibition mostly above about 10%, no sharp cut-off; inactive = mostly below about 6.7%
Keap1-Nrf2 PPI: Keap1-Nrf2 protein-protein interaction inhibitors, primary screen, biochemical, fluorescence polarization, single point; Kelch-like ECH-associated protein 1 (Homo sapiens), Q14145; Keap1 Kelch-Nrf2 peptide fluorescence polarization, 1536-well; inhibition, % at 9.4 µM; 340,000 tested, 0.15% active; in the data active = inhibition above about 12%;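 note: human Keap1 Kelch domain with fluorescein labeled Nrf2 9mer peptide probe; higher means more block of Keap1 binding to Nrf2 peptide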
EBV gp42 inh: Epstein-Barr virus gp42 inhibitors, primary screen, biochemical, uHTS, fluorescence polarization; inhibition, % (tested at 21.74 µM); Fluorescence polarization binding assay, mP read-out; Glycoprotein 42 (Epstein-Barr virus (strain AG876)), Q1HVG2; AID 1085, 2008; 220,000 tested, 0.42% active; in the data active = inhibition above about 50%
GLD-1 TGE inh: GLD-1/TGE RNA complex disruptors, primary screen, biochemical, fluorescence polarization | Female germline-specific tumor suppressor gld-1 (Caenorhabditis elegans), Q17339 | purified GLD-1 + fluorescein TGE RNA | inhibition, % at 5.96 µM | 320,000 tested, 0.44% active | AID 2280, 2010;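 active = percent inhibition above a per-plate cutoff, the plate mean of test compounds plus 3 SD, cut at about 30% in these data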
C-LANA FP: inhibitors of KSHV C-LANA binding to DNA, primary screen, biochemical, fluorescence polarization, FAM-LBS DNA, MBP-C-LANA, single point; 340,000 tested, 0.078% active; AID 504423, 2011; inhibition, % at 9 µM;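 active = highest replicate inhibition at or above 60% at 9 µM, even if other replicates fall short; inactive = all replicates below 60% inhibition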
Numbers stand for hits; - = inactive; . = no result shown; + = active, no number; ! = a repeat was not active.

SMILES	E coli Lon inh	LANA-H2A inh	Keap1-Nrf2 PPI	EBV gp42 inh	GLD-1 TGE inh	C-LANA FP
CCc1nc2ccc(C(=O)Nc3cccc(OCC(=O)N(C)C)c3)cn2c1N(C=O)Cc1ccc(OC)cc1	-	.	.	.	.	.
O=C(Nc1nnc([C@@H]2C[C@H](O)[C@@H](CO)O2)s1)NC(c1ccccc1)c1ccccc1	-	.	.	.	.	.
Cc1ccc(C(=O)Nc2nc(C(N)C(C)C)cs2)cc1 (stereo unspecified)	-	.	.	.	.	.
C/C(=N\NC(=O)c1cc(-c2ccccn2)nc2ccccc12)c1cccc([N+](=O)[O-])c1	-	-	-	-	-	98
Cn1c(NC(=O)CCC2CCCCC2)cc(=O)n(C)c1=O	-	-	-	-	-	-
N=C(c1cccc([N+](=O)[O-])c1)N1CCCCC1	-	-	-	-	-	-
COC(=O)CCCC1=CC2=C(c3ccccc3)C(=O)C(C)(OC(=O)C3CCCC3)C(=O)C2=CN1C1CCCC1 (stereo unspecified)	-	-	-	-	-	-
CCOC(=O)CCCCC(=O)c1[nH]c(=O)[nH]c1C[n+]1ccc(C)cc1	-	-	-	-	-	-
COc1ccc(Cl)cc1NC(=O)c1cc(-c2ccc(C)cc2O)n[nH]1	-	23.1	-	-	-	-
COc1ccc(OC)c(/C=C/c2nc3ccccc3[nH]c2=O)c1	-	-	-	.	75	-
O=C(NCC(O)c1nc2ccccc2[nH]1)c1cc([N+](=O)[O-])ccc1F (stereo unspecified)	-	.	.	.	.	.
CCOC1=C2[C@H](c3ccccc3)N(S(=O)(=O)c3ccccc3)C[C@H]2n2c(=O)n(-c3ccccc3)c(=O)n2C1	-	.	.	.	.	.
Cc1ccc(C(C)C)c(OCC(=O)Nc2ccc(N3CCN(S(C)(=O)=O)CC3)cc2)c1	-	50	-	-	-	-
COc1ccc(-c2ccc(C(=O)NCc3ccncc3)c3occc23)c(C)c1	-	.	.	.	.	.
CC(C)=NNc1cnnc2ccc([N+](=O)[O-])cc12	-	.	.	.	.	.
CN(Cc1ccccc1)C(=O)C1CCCN1S(=O)(=O)c1ccc2c(c1)n(C)c(=O)c(=O)n2C (stereo unspecified)	-	23.8	-	-	-	-
CCOC(=O)c1ccc(NC(=O)CCCN2C(=O)NC3(CCCC3)C2=O)cc1	-	12.4	-	.	-	-
COc1cccc(C(O)c2nc(-c3ccc(OC)nc3)cs2)c1 (stereo unspecified)	-	.	.	.	.	.
COC12CC(=O)C(C(C)=O)=C(O)C1(C)c1c(O)c(C)c(O)c(C(C)=O)c1O2 (stereo unspecified)	-	.	.	.	.	.
COc1ccc(/C=C2\C(=O)NC(=S)N2C(=O)c2ccc(F)cc2)cc1	-	+	-	-	-	-
CCCCOc1ccc(-c2cc(C(F)(F)F)c(C#N)c(SCC(=O)O)n2)cc1	-	-	-	60	-	-
CCOC(=O)CSc1nc(N2CCOCC2)c2c(c1C#N)CC(C)(C)N(C)C2	-	15	-	-	73	-
CCCOc1ccc(NC(=O)C(=O)NCCCn2ccnc2)cc1	-	-	-	-	-	-
CCOc1ccc2c(c1)/C(=C(\C(Cl)=C(Cl)Cl)[N+](=O)[O-])N2	-	-	-	-	89	-
O=C(COC(=O)c1ccc(Sc2ccccc2)c([N+](=O)[O-])c1)NC1CCCc2ccccc21 (stereo unspecified)	-	-	-	-	-	-
SMILES	E coli Lon inh	LANA-H2A inh	Keap1-Nrf2 PPI	EBV gp42 inh	GLD-1 TGE inh	C-LANA FP
CCOC(=O)c1cc(OC(=O)c2ccccc2Br)n(-c2ccccc2)n1	-	17.3	-	-	-	-
COc1ccc(CN2C(=O)C(CC(=O)NCc3cccc4ccccc34)CC(C(=O)N(C(C)C)C(C)C)=C2C)cc1 (stereo unspecified)	-	.	.	.	.	.
COc1ccc2sc(-c3ccccc3OC)c(C#CC(C)(C)O)c2c1	-	-	-	.	-	70
Cn1c(=O)c(=O)n(C)c2cc(S(=O)(=O)N3CCC(Cc4ccccc4)CC3)ccc21	-	12.6	-	-	-	-
CCN(CC)C(=O)[C@H]1C[C@H](CC(=O)NCCc2ccccn2)C(=O)N2CCc3c([nH]c4cc(-c5ccco5)ccc34)[C@]12C	-	.	+	.	.	-
CCN(CC)c1ccc(S(=O)(=O)N2CCOCC2)cc1NC(=O)CN1CCc2ccccc2C1	-	33	-	-	-	-
Oc1ccccc1N=Cc1c(O)ccc2oc3c(c12)CCCC3	-	-	-	-	38	-
NC(=O)c1c(N)sc2c1CCCCC2	-	-	-	-	-	-
COc1ccc2c(c1)C(=O)O[C@@H](c1ccccc1)C[C@@H](O)C(=O)CC2	-	.	.	.	.	.
COc1ccc2[nH]c(C(=O)Nc3ccc4c(c3)OCO4)cc2c1	-	-	.	-	-	.
CCN(c1ccccc1)S(=O)(=O)c1ccc(OC)c(NC(=O)CN(C)C)c1	-	94	-	-	-	-
O=C(CN1CCN(S(=O)(=O)c2ccc(Cl)c(Cl)c2)CC1)N1CCCC1	-	-	-	.	-	-
Clc1ccc(OCCN2CCOCC2)cc1Cl	-	17	-	-	-	-
CC1(OC(=O)C2CCCC2)C(=O)C=C2C=C(c3ccsc3)OC=C2C1=O (stereo unspecified)	-	-	-	-	-	78
COC(=O)c1sc2nc(C)c([N+](=O)[O-])c(C)c2c1N	-	-	-	-	-	-
CC(C)CCN(C)C1CCN(S(=O)(=O)c2cccc(C(F)(F)F)c2)CC1	-	25	-	-	-	-
COc1ccc(N2CCN(C(c3nnnn3C3CCCC3)C(C)C)CC2)cc1 (stereo unspecified)	-	-	-	-	-	-
COc1ccc(OC)c(Nc2ncnc3sccc23)c1	-	-	-	.	-	-
COc1ccc(C(=O)Nc2nnc(S(=O)(=O)Cc3ccc(F)cc3)s2)cc1	-	18	-	.	-	-
O=C(NCc1ccccc1Cl)C1CCN(S(=O)(=O)c2ccc(F)cc2)CC1	-	-	-	-	-	-
COc1ccc(Cn2cc(CN3CC(N4CCN(CCN(C)C)CC4)CS3(=O)=O)nn2)cc1 (stereo unspecified)	-	.	.	.	.	.
CCOC(=O)C[N+](C)(C)CCOC1CC2CCC1(C)C2(C)C (stereo unspecified)	-	-	-	-	-	-
O=C(Nc1ccccc1F)c1coc(=O)c(Br)c1	-	-	-	-	-	87
CN(c1ccc(C(=O)NC2CCCC2)cc1)S(=O)(=O)c1ccc(Cl)cc1	-	-	-	.	-	-
CN(C)c1ccc(-c2cc([C@H]3[C@@H]4C=CCC[C@@]4(C)C(=O)N3Cc3ccccc3)ccc2F)cc1	-	14.4	-	-	-	-
CCCC(=O)Nc1ccc(NC(=O)c2ccccn2)cn1	-	39.0	-	-	-	-
CSCCNC(=O)C1(C)CCN1C(=O)c1ccc(C(C)(C)C)cc1 (stereo unspecified)	-	.	.	.	.	.
O=C(CSc1nc(-c2ccccc2)nc2c1Cc1ccccc1O2)Nc1ccc(C(=O)O)cc1	-	.	-	86.8	.	-
CCOc1ccc(NC(=O)c2cccc(NC3=NC4CS(=O)(=O)CC4S3)c2)cc1 (stereo unspecified)	-	-	-	.	-	-

Screens: PubChem, several laboratories
